GPR151 activ: human GPR151 activation. Q8TDV0. PathHunter beta-arrestin GPR151 cells, luminescence. activation, % at 11.2 µM. 1% of 650,000 active. AID 1508602; in the data active = activation above about 4.9%;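 also: 0% = median of compound wells and 100% = cells with positive control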
Target sequence (Q8TDV0 whole entry, looked up): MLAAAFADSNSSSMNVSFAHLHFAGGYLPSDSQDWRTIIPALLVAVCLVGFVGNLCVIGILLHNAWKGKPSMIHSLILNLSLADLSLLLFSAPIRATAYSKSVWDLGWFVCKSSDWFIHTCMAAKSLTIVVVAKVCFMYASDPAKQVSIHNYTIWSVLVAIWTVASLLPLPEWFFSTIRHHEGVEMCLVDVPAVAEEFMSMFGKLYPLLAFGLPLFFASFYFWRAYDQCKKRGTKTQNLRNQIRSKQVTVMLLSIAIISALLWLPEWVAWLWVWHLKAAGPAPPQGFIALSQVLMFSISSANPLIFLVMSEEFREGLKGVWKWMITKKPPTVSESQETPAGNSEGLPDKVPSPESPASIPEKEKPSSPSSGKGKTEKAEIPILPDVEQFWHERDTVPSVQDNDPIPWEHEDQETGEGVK
TEAD-YAP block: TEAD-YAP interaction inhibition | HEK-TIYL cells, TEAD-Gal4/YAP UAS-luciferase luminescence | inhibition, % at 9.12 µM | 1.4% of 640,000 active | AID 1259422; in the data active = inhibition above about 32%;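 also: 0% = median of test compound wells and 100% = reference inhibitor wells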
MITF inh: blocks human microphthalmia-associated transcription factor; 0.91% of 650,000 active; O75030; AID 1259374; inhibition, % at 2.6 µM; AlphaScreen MITF homodimerization, bead proximity signal; in the data active = inhibition above about 50%;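 also: 0% = vehicle wells with protein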
FBW7 act: human FBW7 E3 ligase activation, primary screen; Q969H0; 0.13% of 650,000 active; AID 1259310; AlphaScreen FBW7–phospho-cyclin E peptide binding, activator screen; normalized activity (activation), % at 26.1 µM; in the data active = normalized activity above about 1.9%;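 also: purified mutant Fbw7 with reduced substrate affinity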
GPR151 confirm: human GPR151 activation, confirmation screen; 6,700 tested, under 10 active; shares compounds with GPR151 activ; activation, % at 11.2 µM; AID 1508609; GPR151 PathHunter beta-arrestin cells, luminescence, 90 min; % of EA-reagent control over plate median;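 active = mean percent activation across replicates above the confirmation screen cutoff of 4.91%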
GPR119 ag: GPR119 activation, counter-screen for GPR151 activators; GPR119 PathHunter beta-arrestin cells, luminescence, 90 min; 0 = compound-well median, 100 = enzyme-acceptor control; shares compounds with GPR151 activ; 0.3% of 6,700 active; activation, % at 11.2 µM;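 active = mean percent activation in the counterscreen above 29.09%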;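 also: counterscreen on off-target GPR119 to flag nonselective hits from the GPR151 activator screen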
Numbers without * were called inactive; / = not tested or not shown; ! = not confirmed by another sample. An excerpt weighted towards active compounds, which were near 3.4% of everything screened.

SMILES	GPR151 activ	TEAD-YAP block	MITF inh	FBW7 act	GPR151 confirm	GPR119 ag
CCN1C(=O)/C(=C2\C=Cc3ccccc3N2CC)SC1=S	1	-7	7	-1	/	/
O=C(c1ccccc1F)N1CCC(O)(c2cccnc2)CC1	4	-3	29	0	/	/
COc1ccc(OC)c(C2=NOC(C(=O)NCc3ccccc3)C2)c1 (configuration not stated)	1	16	16	0	/	/
CCCCNCCCOc1ccc(OC)cc1	0	-5	-4	0	/	/
Cc1ccc(/C(N)=N/OC(=O)Cc2cccc3ccccc23)cc1	1	4	-3	0	/	/
C=CCNc1nc(Cl)nc(NCCC2=CCCCC2)n1	5.1*	-5	0	0	-1	-12
O=S(=O)(c1ccc(F)cc1)N1CCSCC1	5.8*	-6	-7	0	1	12
CCCCOC(=O)C1=C(C)N(C)C(=O)NC1c1ccccc1Cl (configuration not stated)	7.2*	15	-4	0	0	-9
CCN(CC)C(=O)C1CCCN(c2nc(NC3CC3)c3ncn(-c4ccsc4)c3n2)C1 (configuration not stated)	-1	9	10	0	/	/
COC(=O)c1cccc(Nc2nc(C)cc(C)n2)c1	12*	-26	-5	0	0	-9
COc1cc(C(=O)N[C@H](C(=O)Nc2ccc(NC(C)=O)cc2)C(C)C)cc(OC)c1OC	3	-8	-5	0	/	/
Cc1sc(NC(=O)c2cnccn2)nc1-c1ccc2c(c1)CCN2C(=O)C1CCCCC1	1	0	7	0	/	/
COc1cc([N+](=O)[O-])ccc1NC(=O)COC(=O)C(CC(C)C)NC(N)=O (configuration not stated)	5.3*	-5	4	0	0	-2
COC(=O)CCC(C)C1CCC2C3CC[C@@H]4C[C@H](O)CC[C@]4(C)C3C[C@H](O)[C@]12C (some centres not stated)	6.4*	4	16	0	0	8
CSc1nnc(C)c(=O)n1COC(=O)c1ccccc1I	-1	7	2	0	/	/
Cc1nn(C)c(C)c1-c1nc(NCCO)c2ncn(-c3ccccc3)c2n1	5.2*	29	3	0	1	-3
Cc1cc(C)cc(NC(=O)C2CCN(c3nnc(-n4c(C)ccc4C)s3)CC2)c1	5.5*	5	5	0	0	-10
CCc1cccc(C)c1NC(=O)CSc1ncn[nH]1	7.4*	4	18	0	0	-6
COc1ccccc1NC(=O)C1C2C=CC(C3CC23)C1C(=O)O (configuration not stated)	12*	6	15	0	0	1
O=C(CCOc1ccccc1)Nc1ccnn1C1CCN(C(=O)COc2ccccc2)CC1	1	-20	-12	0	/	/
CSC(=N)N	11*!	5	-1	0	-1	4
COc1ccc(C2Nc3ccccc3C(=O)N2c2ccc(C)cc2)cc1CSc1ccccn1 (configuration not stated)	0	-64	3	0	/	/
CN1C(=O)S/C(=C/c2ccc(Oc3ccc([N+](=O)[O-])cn3)cc2)C1=O	-2	8	1	0	/	/
CCOCCCNC(=O)c1ccc(OC(C)=O)cc1	6.8*	-2	13	0	0	-16
COC(=O)c1ccc(/C=C2\NC(=S)N(c3ccc(OC)cc3)C2=O)cc1	6.7*	12	5	0	0	2
SMILES	GPR151 activ	TEAD-YAP block	MITF inh	FBW7 act	GPR151 confirm	GPR119 ag
O=C(c1ccc(-n2nnc3ccccc3c2=O)cc1)N1CCc2ccccc2C1	6.0*	2	0	0	-1	-8
CC(C)N(CCNc1nc(Nc2cccc(N(C)C)c2)nc2c1ncn2-c1ccsc1)C(C)C	5.7*	2	9	0	-1	-13
c1ccc(C2Nc3ccccc3C(c3ccccc3)(c3ccccc3)O2)cc1 (configuration not stated)	0	-6	-1	0	/	/
COc1ccc(NS(=O)(=O)c2cc3c(cc2C)N(C)CCO3)c(OC)c1	7.3*	7	12	0	1	2
COc1ccc(C(=O)NC2CCN(CC(=O)Nc3ccccc3C(F)(F)F)CC2)cc1	1	-8	14	0	/	/
O=C(O)CN1C(=O)/C(=C\c2cc3c(cc2[N+](=O)[O-])OCO3)SC1=S	0	-13	17	0	/	/
COc1ccc(-n2cc(C(=O)NC3CCC(C)CC3)c3ccccc3c2=O)cc1 (configuration not stated)	5.0*	2	5	0	0	8
CCOc1cccc2sc(NC(=O)C3=COCCO3)nc12	6.6*	-17	2	0	0	10
Cc1cccc(N2C(=O)CC(Nc3ccc(F)cc3)C2=O)c1 (configuration not stated)	0	9	10	0	/	/
CC(C)C(=O)NC(C)c1nnc2n1CCN(Cc1ccco1)CC2 (configuration not stated)	12*	-7	-24	0	0	9
COc1ccc(S(=O)(=O)N(CC(=O)O)Cc2ccccc2)cc1C	-1	12	-14	0	/	/
CCCCCCOc1ccc(/C=N/n2cnnc2)cc1	6.8*	9	6	0	0	-3
CCOc1ccccc1CNc1sc2c(c1C(=O)Nc1ccc(OC)cc1)CCC2	2	6	-2	0	/	/
CC1CN(C(=O)COc2ccccc2)CC(C)O1 (configuration not stated)	0	-4	-11	0	/	/
CCc1sc(C(=O)Nc2nc(C)cs2)cc1C	-1	-35	3	0	/	/
COC(=O)c1ccccc1C(=O)c1cccc2ccccc12	10*	1	-3	0	0	-4
COC(=O)CN1C(=O)S/C(=C/c2ccc(OCC(=O)O)cc2)C1=O	9.8*	8	13	0	1	5
CC(C)Oc1ccccc1/C=C1/SC(N2CCN(C)CC2)=NC1=O	-1	-8	-7	0	/	/
Cc1noc(C(=O)Nc2c(C)nn(Cc3ccccc3)c2C)c1Cl	5.3*	13	-1	0	1	10
COC(=O)c1ccc(NC(=O)C(C)N(c2ccc(C)c(C)c2)S(C)(=O)=O)cc1 (configuration not stated)	2	-6	5	0	/	/
CCOc1cc(C)c(S(=O)(=O)N2CCCC2)cc1C	6.7*	-5	-32	0	0	-3
CN1/C(=C\C=N\NC(=S)Nc2cccnc2)C(C)(C)c2ccccc21	7.4*	29	3	0	0	2
CCOc1ccc(-n2c(=S)sc3c(=O)n(-c4ccccc4)c(SCC(=O)Nc4ccccc4C(F)(F)F)nc32)cc1	0	3	4	0	/	/
COc1ccc(OC)c(CNCc2ccc3c(c2)OCO3)c1	-1	-9	37	0	/	/
Cc1[nH]ncc1-c1ccc(NC(=O)C2COc3c(F)cccc3C2)c(OCCN(C)C)c1 (configuration not stated)	-2	0	0	0	/	/

Compound activity as filed in PubChem BioAssay.
